Laboratory results published in PubChem BioAssay.
Activity calls are given as the source filed them.

What was measured:
[1] = tested on: Plasmodium falciparum Sir2 (PF13_0152, Sir2A); assay: pfSir2 binders on small-molecule microarrays, primary screen, biochemical, small-molecule microarray, 635 nm fluorescence (AID 1098); settings: small-molecule microarray binding, fluorescence 635 nm; higher = more signal;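 also: score merges spot fluorescence intensity with its signal-to-noise ratio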
[2] = small-molecule microarray binders of probe aDKK1, primary screen, biochemical, biotinylated probe, 635/667 nm fluorescence (AID 1099); settings: higher = more signal;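 also: score merges 667nm spot fluorescence with signal to noise across triplicate slides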
[3] = small-molecule microarray binders of probe aCHRDL2, primary screen, biochemical, biotinylated probe, 635/667 nm fluorescence (AID 1100); settings: higher = more signal
[4] = splicing luciferase reporter signal modulators, primary screen, spliceosome inhibition project, cell-based, HEK293, splice +/- reporter (AID 1101); settings: luminescence, 24 h, higher = more signal, called active from +8 up or from −8 down;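 also: HEK293 cells carrying a splicing-competent luciferase reporter gene; test concentration not given here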
[5] = molecular target: Fibroblast growth factor 10 (Homo sapiens) (UniProt O15520); assay: FGF10 binders on small-molecule microarrays, primary screen, biochemical, small-molecule microarray, 635 nm fluorescence (AID 1102); settings: FGF10 binding, fluorescence 635 nm, higher = more signal
[6] = tested on: glycogen synthase kinase-3 (GSK3A per assay name; protocol says GSK3B); assay: GSK3 binders on small-molecule microarrays, primary screen, biochemical, small-molecule microarray, 635 nm fluorescence, GSK3A (AID 1103); settings: small-molecule microarray binding, fluorescence 635 nm; higher = more signal; also: the record names both GSK3A and GSK3B
[7] = molecular target: Epidermal growth factor receptor (Homo sapiens) (UniProt P00533); assay: EGFR binders on small-molecule microarrays, primary screen, biochemical, small-molecule microarray, 635 nm fluorescence (AID 1104); settings: EGFR binding, higher = more signal;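 also: score merges 667 nm emission intensity with spot signal to noise over triplicate slides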
[8] = molecular target: Follistatin-related protein 3 (Homo sapiens) (UniProt O95633); assay: FSTL3 binders on small-molecule microarrays, primary screen, biochemical, small-molecule microarray, 635 nm fluorescence (AID 1105); settings: FSTL3 binding, higher = more signal;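 also: score merges emission near 667 nm and signal to noise per printed spot across three slides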
[9] = molecular target: Dickkopf-related protein 1 (Homo sapiens) (UniProt O94907); assay: DKK1 binders on small-molecule microarrays, primary screen, biochemical, small-molecule microarray, 635 nm fluorescence scan (AID 1106); settings: DKK1 binding, higher = more signal;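 also: score merges emission near 667 nm with signal to noise over three replicate slides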
[10] = tested on: Inhibin beta A chain (activin A); assay: INHBA (activin A) binders on microarrays, primary screen, biochemical, small-molecule microarray, 635 nm fluorescence scan (AID 1107); settings: small-molecule microarray binding, higher = more signal;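 also: mouse activin A protein probed at 4.33 µg/mL on printed slides; score merges bound-protein fluorescence near 667 nm with spot signal-to-noise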
[11] = tested on: Human papillomavirus type 1a protein E7 (residues 44-93); assay: HPV1a E7 fragment binders on microarrays, primary screen, biochemical, small-molecule microarray, residues 44-93, 635 nm fluorescence (AID 1108); settings: small-molecule microarray binding, fluorescence 635 nm; higher = more signal;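 also: E7 fragment applied at 1 µg/mL in TBST for 1 h at 4 C; score combines spot fluorescence with its signal to noise ratio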
[12] = modulators of HCV replicon luciferase signal, primary screen, HCV replication inhibitor project, Huh7 cells, luciferase reporter (AID 1109); settings: 48 h, higher = more signal;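 also: huh7 hepatoma cells harbouring a luciferase neomycin HCV replicon reporter; luciferase luminescence as measure of HCV replicon replication; test concentration not given here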
[13] = molecular target: Left-right determination factor 2 (Homo sapiens) (UniProt O00292); assay: LEFTY2 binders on small-molecule microarrays, primary screen, biochemical, small-molecule microarray, 635 nm fluorescence scan (AID 1110); settings: LEFTY2 binding, higher = more signal
[14] = molecular target: Calmodulin-1 (Homo sapiens) (UniProt P0DP23); assay: CALM1 binders on microarrays, EGTA buffer, profiling panel, biochemical, small-molecule microarray, Cy5-labelled CALM1 (AID 1111); settings: Cy5-CALM1 binding fluorescence, higher = more signal;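 also: labelled calmodulin applied in Tris saline Tween buffer holding calcium plus EGTA and DTT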
[15] = molecular target: Calmodulin-1 (Homo sapiens) (UniProt P0DP23); assay: calcium-bound CALM1 binders on microarrays, profiling panel, artefact control for SMM control-protein annotation, biochemical, small-molecule microarray, Cy5-labelled CALM1, plus calcium (AID 1112); settings: Cy5-CALM1 binding fluorescence, higher = more signal;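 also: score merges spot fluorescence with signal to noise from triplicate slides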
[16] = small-molecule microarray binders of probe aWnt5a, primary screen, biochemical, biotinylated probe, 635/667 nm fluorescence (AID 1113); settings: higher = more signal;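 also: score merges 667 nm fluorescence intensity with signal-to-noise per printed feature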
[17] = small-molecule microarray binders of probe aShh, primary screen, biochemical, biotinylated probe, 635/667 nm fluorescence (AID 1114); settings: higher = more signal;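 also: probe is biotin-labelled aShh protein from a stem cell growth factor screen; measures binding of labelled protein to compounds printed on the slide; score merges feature fluorescence at 667 nm with signal-to-noise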
[18] = small-molecule microarray binders of probe aNog, primary screen, biochemical, biotinylated probe, 635/667 nm fluorescence (AID 1115); settings: higher = more signal;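 also: probe is biotinylated aNog protein used at 0.15 µg/mL for 1 h at 4 C; z-score combines 667 nm fluorescence of each spot with its signal to noise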
[19] = molecular target: Torsin-1A-interacting protein 1 (Homo sapiens) (UniProt Q5JTV8); assay: LAP1 binders from COS7 cell lysate, primary screen, small-molecule microarray, 635/667 nm fluorescence (AID 1116); settings: COS7-hLAP1 lysate binding, 635 nm fluorescence, higher = more signal
[20] = molecular target: Alpha-bungarotoxin (Bungarus multicinctus) (UniProt P60615); assay: alpha-bungarotoxin binders on microarray, profiling panel, artefact control for SMM control protein annotation, biochemical, small-molecule microarray, Alexa647 label, 635/667 nm fluorescence (AID 1117); settings: alpha-BTX-A647 binding fluorescence, higher = more signal
Alpha-bungarotoxin (Bungarus multicinctus), sequence (P60615 whole entry, looked up): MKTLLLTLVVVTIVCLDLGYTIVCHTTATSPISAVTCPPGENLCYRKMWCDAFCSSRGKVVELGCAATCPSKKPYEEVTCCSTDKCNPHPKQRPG

Left-right determination factor 2 (Homo sapiens), sequence (O00292 whole entry, looked up): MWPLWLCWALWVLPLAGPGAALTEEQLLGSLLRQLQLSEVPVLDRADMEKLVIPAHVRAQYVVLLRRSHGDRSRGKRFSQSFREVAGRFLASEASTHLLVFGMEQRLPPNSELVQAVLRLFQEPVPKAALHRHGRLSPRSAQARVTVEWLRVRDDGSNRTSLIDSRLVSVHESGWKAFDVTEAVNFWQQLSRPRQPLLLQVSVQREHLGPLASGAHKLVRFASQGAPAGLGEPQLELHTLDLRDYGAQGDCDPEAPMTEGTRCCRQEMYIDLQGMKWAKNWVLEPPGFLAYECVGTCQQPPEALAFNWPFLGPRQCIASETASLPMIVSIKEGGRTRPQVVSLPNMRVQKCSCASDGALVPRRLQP
Follistatin-related protein 3 (Homo sapiens), sequence (O95633 whole entry, looked up): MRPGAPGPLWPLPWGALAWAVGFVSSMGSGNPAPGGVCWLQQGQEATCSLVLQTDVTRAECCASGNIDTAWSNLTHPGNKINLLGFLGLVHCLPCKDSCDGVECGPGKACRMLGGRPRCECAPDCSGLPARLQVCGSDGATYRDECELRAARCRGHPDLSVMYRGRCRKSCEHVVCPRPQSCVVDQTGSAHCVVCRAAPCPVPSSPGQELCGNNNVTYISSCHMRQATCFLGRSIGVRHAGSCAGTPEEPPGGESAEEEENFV
Dickkopf-related protein 1 (Homo sapiens), sequence (O94907 whole entry, looked up): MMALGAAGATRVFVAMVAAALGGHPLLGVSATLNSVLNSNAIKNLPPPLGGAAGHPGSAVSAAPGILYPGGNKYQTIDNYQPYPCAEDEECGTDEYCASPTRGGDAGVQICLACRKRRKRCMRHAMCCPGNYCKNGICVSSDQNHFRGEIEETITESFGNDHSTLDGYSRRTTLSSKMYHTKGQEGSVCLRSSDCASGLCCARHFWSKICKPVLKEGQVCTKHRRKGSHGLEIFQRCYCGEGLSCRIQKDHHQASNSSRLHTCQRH
Torsin-1A-interacting protein 1 (Homo sapiens), sequence (Q5JTV8 whole entry, looked up): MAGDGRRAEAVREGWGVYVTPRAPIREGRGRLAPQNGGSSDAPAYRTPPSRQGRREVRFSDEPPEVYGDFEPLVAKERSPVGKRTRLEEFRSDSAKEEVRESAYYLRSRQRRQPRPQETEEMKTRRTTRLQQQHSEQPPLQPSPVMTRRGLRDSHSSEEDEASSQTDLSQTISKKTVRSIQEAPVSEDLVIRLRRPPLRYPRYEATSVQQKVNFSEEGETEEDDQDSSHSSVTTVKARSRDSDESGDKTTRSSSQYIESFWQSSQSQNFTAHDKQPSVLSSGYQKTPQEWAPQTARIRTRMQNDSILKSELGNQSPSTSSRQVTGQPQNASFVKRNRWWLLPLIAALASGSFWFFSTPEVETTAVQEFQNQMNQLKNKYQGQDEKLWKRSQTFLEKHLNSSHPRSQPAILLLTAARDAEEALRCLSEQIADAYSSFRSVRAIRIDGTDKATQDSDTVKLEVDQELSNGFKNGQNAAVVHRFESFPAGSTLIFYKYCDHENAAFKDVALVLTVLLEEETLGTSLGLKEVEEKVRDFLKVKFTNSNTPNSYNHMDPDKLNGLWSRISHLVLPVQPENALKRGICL
Fibroblast growth factor 10 (Homo sapiens), sequence (O15520 whole entry, looked up): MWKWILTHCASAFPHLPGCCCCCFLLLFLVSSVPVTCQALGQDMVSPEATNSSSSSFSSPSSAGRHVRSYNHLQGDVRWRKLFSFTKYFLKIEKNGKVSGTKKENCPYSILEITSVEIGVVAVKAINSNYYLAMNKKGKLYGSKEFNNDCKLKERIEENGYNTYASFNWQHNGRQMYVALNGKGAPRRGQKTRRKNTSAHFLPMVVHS
Epidermal growth factor receptor (Homo sapiens), sequence (P00533 whole entry, looked up): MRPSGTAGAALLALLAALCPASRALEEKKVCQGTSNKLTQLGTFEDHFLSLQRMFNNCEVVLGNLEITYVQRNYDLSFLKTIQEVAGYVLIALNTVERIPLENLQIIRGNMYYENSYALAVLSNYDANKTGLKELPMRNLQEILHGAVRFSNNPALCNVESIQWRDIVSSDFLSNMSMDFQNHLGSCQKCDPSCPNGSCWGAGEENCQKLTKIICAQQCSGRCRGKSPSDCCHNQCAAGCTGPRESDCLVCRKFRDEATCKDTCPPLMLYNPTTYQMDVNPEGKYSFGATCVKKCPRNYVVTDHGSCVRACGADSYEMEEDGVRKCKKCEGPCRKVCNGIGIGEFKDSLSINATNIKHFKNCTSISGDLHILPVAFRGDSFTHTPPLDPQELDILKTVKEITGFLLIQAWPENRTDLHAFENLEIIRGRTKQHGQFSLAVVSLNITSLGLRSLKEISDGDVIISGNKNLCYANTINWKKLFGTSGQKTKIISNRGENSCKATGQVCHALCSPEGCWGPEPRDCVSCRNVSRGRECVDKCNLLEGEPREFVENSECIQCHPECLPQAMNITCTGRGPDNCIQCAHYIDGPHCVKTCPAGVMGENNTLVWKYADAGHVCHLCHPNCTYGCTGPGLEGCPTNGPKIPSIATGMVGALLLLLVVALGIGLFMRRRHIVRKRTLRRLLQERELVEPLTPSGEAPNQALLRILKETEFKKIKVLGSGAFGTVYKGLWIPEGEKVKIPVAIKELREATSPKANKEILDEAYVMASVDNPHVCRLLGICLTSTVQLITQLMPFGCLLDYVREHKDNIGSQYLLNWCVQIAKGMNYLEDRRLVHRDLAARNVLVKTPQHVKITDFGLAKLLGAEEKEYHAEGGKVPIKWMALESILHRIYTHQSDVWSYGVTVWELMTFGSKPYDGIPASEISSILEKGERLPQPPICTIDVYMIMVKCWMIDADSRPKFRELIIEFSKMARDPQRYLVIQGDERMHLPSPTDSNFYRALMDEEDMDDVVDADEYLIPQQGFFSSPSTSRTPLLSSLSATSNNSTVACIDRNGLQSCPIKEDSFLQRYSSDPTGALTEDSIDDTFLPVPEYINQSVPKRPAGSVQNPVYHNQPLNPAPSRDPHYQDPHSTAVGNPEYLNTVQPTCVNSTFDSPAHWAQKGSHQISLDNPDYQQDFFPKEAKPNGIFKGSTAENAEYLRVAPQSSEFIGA

| SMILES | composite z-score [1] | composite z-score [2] | composite z-score [3] | z-score [4] | composite z-score [5] | composite z-score [6] | composite z-score [7] | composite z-score [8] | composite z-score [9] | composite z-score [10] | composite z-score [11] | z-score [12] | composite z-score [13] | composite z-score [14] | composite z-score [15] | composite z-score [16] | composite z-score [17] | composite z-score [18] | composite z-score [19] | composite z-score [20] |
| --- | --- | --- | --- | --- | --- | --- | --- | --- | --- | --- | --- | --- | --- | --- | --- | --- | --- | --- | --- | --- |
| C=CCOC(=O)[C@@H]1[C@H]2C(=O)O[C@H](c3ccccc3)[C@H](c3ccccc3)N2[C@H](c2ccc(OCCOC(=O)[C@@H]3C[C@@H]4C(=O)N[C@@H](CCCCNC(C)=O)C(=O)N4[C@@H]3c3ccc(O)cc3)cc2)[C@@]12C(=O)Nc1ccc(I)cc12 | 1.58 | -0.219 | -0.249 | 0.0887 (inactive) | 1.43 | 1.27 | 1.12 | 1.35 | 0.616 | 0.499 | 1.41 | -0.66 | 0.722 | 0.743 | -0.342 | -0.0684 | 0.0098 | -0.192 | 0.6 | 0.831 |
| N#Cc1ccc(NN2C(C(O)c3ccco3)C=CC3C(=O)N(c4ccccc4)C(=O)C32)cc1 (stereo not given) | 0.939 | 0.565 | 0.843 | 1.07 (inactive) | 0.505 | -0.202 | 0.0343 | 0.0837 | 0.18 | 0.921 | -0.345 | -0.36 | -0.0879 | 0.144 | -0.539 | 0.0012 | -0.0035 | 0.531 | -0.247 | 0.518 |
| Cc1ccc(-c2cccc(=O)o2)cc1 | -0.466 | 0.0694 | -0.0115 | 0.613 (inactive) | -0.1 | -0.39 | 0.115 | 0.483 | 0.184 | 1.35 | -1.01 | 0.488 | 0.418 | -1.18 | -0.802 | -0.145 | -0.138 | 0.11 | -0.101 | -0.391 |
| O=C1NC(=O)C2C1C=CC(C(O)c1ccc(-c3ccccc3)s1)N2Nc1ccccn1 (stereo not given) | 0.115 | 1.09 | 1.25 | 1.56 (inactive) | 0.475 | -0.316 | 0.559 | 0.561 | 0.664 | 1.18 | -1.13 | -0.684 | 0.18 | 0.0183 | 0.0403 | 0.0746 | -0.0961 | -0.0545 | 2.8 | 0.435 |
| CC(C)NC(=O)[C@@]1(Cc2ccccc2I)c2ccccc2C(=O)N(Cc2ccccc2C(F)(F)F)[C@H]1c1ccc(CO)cc1 | 1.75 | 0.474 | 0.594 | 0.4 (inactive) | 0.157 | 0.182 | -0.251 | 0.0273 | -0.467 | 0.299 | -0.358 | -1.47 | -0.0083 | 0.503 | 0.377 | -0.096 | -0.012 | 0.647 | 0.506 | 0.565 |
